Experimental findings from PubChem BioAssay (NCATS) are described below.

Each structure is given as a SMILES string. Values joined by “and” are separate entries in the source; they are usually repeats but may differ in a detail not shown here. Identical values can stand only once. Inconclusive results are not listed. For some assays here: Potency and affinity values are given separately. Active and inactive are the calls of the source.

For assay [1] the following is noted: Ebola virus entry assay, blue channel fluorescence.
For assay [2] the following is noted: Ebola virus entry assay, green fluorescence channel.
For assay [3] the following is noted: Ebola virus entry assay, ratio channel readout.
The conditions of assay [4]: Ebola virus entry assay, blue channel fluorescence. The source holds these as a separate data set.
For assay [5] the following is noted: Ebola virus entry assay, ratio channel.
The conditions of assay [6]: Ebola virus entry assay, green channel fluorescence.
For assay [7] the following is noted: Ebola virus entry assay, reporter ratio channel; AC50: Channel type: primary unless noted; outcome: Channel type: primary unless noted.
For assay [8] the following is noted: Ebola virus entry assay, blue channel fluorescence. This is another data set of the same source.
The target of assay [9] is T1, Hexokinase-4 (Homo sapiens) + Glucokinase regulatory protein (Homo sapiens) (UniProt P35557+Q14397). Kind of assay: qHTS assay for inhibitors of recombinant human GCK-GKRP interaction: ADP-Glo assay (AID 743206; active means well fitted curve in the direction sought with a large enough effect; an effect the other way counts as inactive or inconclusive;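 further: plate controls were DMSO plus enzyme for no effect and no enzyme for full effect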). The note with it: ADP-Glo luminescence, 60 min, 0% = vehicle-only wells with enzyme present; series mostly up to 76.9 µM. Put shortly:
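Pin-transferred compounds meet a 15 nM GST-GCK/15 nM FLAG-GKRP/2 uM S6P mix (dispense concentrations). ATP is then added to 0.4 mM final with 5 mM glucose, and the reaction runs 60 min at room temperature. ADP is quantified luminescently.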

The target in assay [10] is T1, Hexokinase-4 (Homo sapiens) + Glucokinase regulatory protein (Homo sapiens). Kind of assay: qHTS assay for inhibitors of recombinant human GCK-GKRP interaction: HTRF assay (AID 743207; active means well fitted curve in the direction sought with a large enough effect; an effect the other way counts as inactive or inconclusive;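 further: 0% = DMSO with GCK present and -100% = DMSO wells lacking GCK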). The note with it: recombinant GCK-GKRP HTRF binding, 60 min; series mostly up to 57.5 µM. Put shortly:
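Steps: dispense GCK–GKRP complex (5 nM each, GST- and FLAG-tagged) with 2 uM S6P; pin in compounds; add XL665/Eu-cryptate-labelled antibodies; incubate 60 min at room temperature; read time-resolved FRET at 665 and 615 nm.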
For orientation: Quantitative high-throughput screening tests each substance at several concentrations.

Assay [11] can be described thus: qHTS Assay for Identifying Gametocytocidal Compounds (AID 743244; active means well fitted curve in the direction sought with a large enough effect; an effect the other way counts as inactive or inconclusive;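 further: on the % scale 0 is the no-effect control and ±100 the full control effect; actives lower the fluorescent signal which means gametocytes are killed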). The note with it: P. falciparum 3D7 stage III-V gametocytes, alamarBlue, 72 h; max response: stronger effect = lower value. Put shortly:
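Stage III–V gametocytes of P. falciparum 3D7 were seeded at 20,000 cells/well onto pre-dispensed compounds. After 72 h, 37 °C, 5% CO2, alamarBlue was added for another 24 h.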

Assay [12] is described as follows: qHTS assay for cell viability of HEK293 cells (AID 743288; active means well fitted curve in the direction sought with a large enough effect; an effect the other way counts as inactive or inconclusive; further: on the % scale 0 is the no-effect control and ±100 the full control effect; nearly all actives have a fitted effect of over 50% in size). The following applies: ATP luminescence (CellTiter-Glo), 18 h, stronger effect = lower value. The procedure, abridged: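 Quantitative high-throughput screen: compounds were pinned onto parental HEK293 cells (2,000 per well) after a minimum 5 h settling at 37 C, incubated 18 h at 37 C, and intracellular ATP measured by luciferase luminescence.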

The nature of assay [13]: qHTS assay for cell viability of the p53RE-bla HCT-116 cell line (AID 743292; active means well fitted curve in the direction sought with a large enough effect; an effect the other way counts as inactive or inconclusive; further: on the % scale 0 is the no-effect control and ±100 the full control effect; nearly all actives have a fitted effect of over 55% in size). The following applies: p53RE-bla HCT-116 viability, ATP luminescence, 16 h; series mostly up to 95 µM. Put shortly: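 Viability of compound-treated p53RE-bla HCT-116 cells is taken from ATP-dependent luciferase luminescence. Treatment lasts 16 h at 37 C after a 5 h settling period; detection follows 30 min at room temperature.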

The nature of assay [14]: qHTS profiling of the MIPE4 collection as inhibitors of Plasmodium falciparum (3D7) proliferation (AID 743344).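 Further: scaled between DMSO vehicle wells and 0.29 µM artemisinin as full inhibition.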 The following applies: P. falciparum 3D7 in erythrocytes, SYBR Green DNA fluorescence, 72 h; at 28.5 µM (top of the series) unless noted. The procedure, abridged: (§1)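 Parasite DNA was quantified by SYBR Green I fluorescence (ex 485, em 535 nm) after overnight lysis in saponin/Triton buffer at room temperature. Cultures at 0.3% parasitemia and 2.5% hematocrit were first exposed to compound for 72 h at 37 C; signals were normalised to artemisinin (0.29 uM) and vehicle wells.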

The nature of assay [15]: qHTS profiling of the MIPE4 collection as inhibitors of Plasmodium falciparum (DD2) proliferation (AID 743345). The note with it: P. falciparum Dd2 in erythrocytes, SYBR Green DNA, 72 h; at 28.5 µM (top of the series) unless noted. Put shortly:
as §1

Assay [16] can be described thus: qHTS profiling of the MIPE4 collection as inhibitors of Plasmodium falciparum (DD2) proliferation (Rep 2) (AID 743346). The following applies: P. falciparum Dd2 in erythrocytes, SYBR Green DNA, 72 h; at 28.5 µM (top of the series) unless noted. Put shortly: as §1
Assay [17] can be described thus: qHTS profiling of the MIPE4 collection as inhibitors of Plasmodium falciparum (HB3) proliferation (AID 743347).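 Further: plate controls were DMSO vehicle wells for no effect and artemisinin wells for full effect.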 The note with it: P. falciparum HB3 in erythrocytes, SYBR Green DNA, 72 h; at 28.5 µM (top of the series) unless noted. Put shortly:
as §1

T1 sequence (P35557 whole entry, looked up): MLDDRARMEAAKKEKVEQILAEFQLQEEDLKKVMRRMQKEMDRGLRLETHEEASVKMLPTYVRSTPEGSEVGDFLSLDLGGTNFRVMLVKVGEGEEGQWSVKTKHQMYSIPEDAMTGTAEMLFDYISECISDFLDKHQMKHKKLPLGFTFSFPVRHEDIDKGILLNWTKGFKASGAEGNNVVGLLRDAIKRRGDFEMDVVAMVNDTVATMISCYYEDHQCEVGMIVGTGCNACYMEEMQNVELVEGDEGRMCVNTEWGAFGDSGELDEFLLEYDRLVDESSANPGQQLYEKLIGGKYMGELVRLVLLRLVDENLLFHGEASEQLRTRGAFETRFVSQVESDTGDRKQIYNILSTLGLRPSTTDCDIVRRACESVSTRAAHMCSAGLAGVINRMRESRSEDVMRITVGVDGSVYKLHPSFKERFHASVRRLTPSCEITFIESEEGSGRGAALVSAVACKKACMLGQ
T1 sequence (Q14397 whole entry, looked up): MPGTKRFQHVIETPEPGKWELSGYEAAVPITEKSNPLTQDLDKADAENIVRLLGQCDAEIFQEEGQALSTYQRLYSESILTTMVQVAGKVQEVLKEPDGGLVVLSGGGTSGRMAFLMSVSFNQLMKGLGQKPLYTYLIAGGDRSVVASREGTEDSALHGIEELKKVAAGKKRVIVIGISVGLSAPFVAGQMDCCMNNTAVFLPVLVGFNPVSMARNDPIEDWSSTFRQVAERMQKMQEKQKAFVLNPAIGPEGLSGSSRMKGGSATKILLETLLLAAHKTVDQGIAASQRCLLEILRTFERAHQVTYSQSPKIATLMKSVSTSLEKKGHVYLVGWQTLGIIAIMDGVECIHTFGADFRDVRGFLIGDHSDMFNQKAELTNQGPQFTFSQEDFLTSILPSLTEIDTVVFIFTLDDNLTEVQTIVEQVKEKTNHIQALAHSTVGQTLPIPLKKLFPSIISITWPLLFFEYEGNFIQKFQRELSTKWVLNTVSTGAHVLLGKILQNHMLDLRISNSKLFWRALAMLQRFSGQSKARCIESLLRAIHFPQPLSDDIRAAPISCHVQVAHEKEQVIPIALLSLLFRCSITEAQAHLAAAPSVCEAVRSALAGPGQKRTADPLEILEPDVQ

Consider `C=CC1=C(C(=O)O)N2C(=O)[C@@H](NC(=O)/C(=N\O)c3csc(N)n3)[C@H]2SC1` (stereo in doubt), for which the compound was classed as inactive in assay [1], in [2], in assay [3] and in assay [4].

Turning to `C[N+]1(C)CCCC(OC(=O)C(O)(c2ccccc2)c2ccccc2)C1` (centres undefined), the compound was classed as inactive in assay [1], in assay [2], in assay [3], in [5], in [6] and in [4]. Moreover, the result in [7] was inactive.

`CCN1CC(CCN2CCOCC2)C(c2ccccc2)(c2ccccc2)C1=O` (centres undefined): the outcome in assay [1], in [2], in assay [3], in [5], in assay [6] and in [4] was inactive. Moreover, the outcome in assay [7] was inactive.

On to `O=C(N[C@H](CO)[C@H](O)c1ccc([N+](=O)[O-])cc1)C(Cl)Cl`, for which the call in [1], in [2], in [3], in assay [5], in assay [6] and in [4] was inactive. Besides, the result in [7] was inactive.

In the case of `CC1COc2c(N3CCN(C)CC3)c(F)cc3c(=O)c(C(=O)O)cn1c23` (centres undefined), the result in assay [1], in assay [2], in assay [3], in [8], in assay [6] and in [4] was inactive. For the same compound, the outcome in [7] was inactive.

Regarding `O=C(O)CCCc1ccc(N(CCCl)CCCl)cc1`, the result in [9], in [10], in [1], in [2], in assay [3] and in assay [5] was inactive. In addition, the compound was called inactive in assay [6], in assay [4] and in assay [7]. Moreover, the max response in assay [11] is -1.81% (inactive) and 3.48% (inactive); in assay [12], -9.24% (inactive) and -11.4% (inactive). For the same compound, the Potency entry in assay [13] is “inactive”. Further, in assay [14], the parasite growth, % of DMSO control came to 70.9%. The parasite growth remaining, % of DMSO control (lower = more inhibition) in assay [15] amounted to 82.7%. For the same compound, the parasite growth, % of control (lower = inhibition) in assay [16] is 81.2%. This compound also displayed a growth, % of control in assay [17] of 54.2%.

As to `C=CCC1([C@H](C)CCC)C(=O)NC(=O)NC1=O`, in assay [11], the max response is -4.95% (inactive). Besides, the result in assay [1], in [2], in assay [3], in assay [8], in assay [6] and in [4] was inactive. Further, the outcome in [7] was inactive.

Turning to `C[N+](C)(C)CC(O)CC(=O)[O-]` (centres undefined), the result in assay [1], in assay [2], in assay [3], in assay [6], in [4] and in [7] was inactive.

The AC50 is the concentration at which the activity in the assay is half-maximal. For the compound `CC[C@H]1OC(=O)[C@H](C)[C@@H](O[C@H]2C[C@@](C)(OC)[C@@H](O)[C@H](C)O2)[C@H](C)[C@@H](O[C@@H]2O[C@H](C)C[C@H](N(C)C)[C@@H]2O)[C@](C)(O)C[C@@H](C)CN(C)[C@H](C)[C@@H](O)[C@]1(C)O`, the concentration at half-maximal activity (AC50) was 2510 nM (active) in assay [1] and 2520 nM (active) in assay [3]. For the same compound, the compound was called inactive in assay [2] and in assay [6]. Further, the outcome in [7] was “inactive [Channel type: confirmation]”.

In the case of `CCCCC(C)(O)C/C=C/[C@H]1[C@H](O)CC(=O)[C@@H]1CCCCCCC(=O)OC` (some centres undefined), the compound was called inactive in assay [1], in [2], in assay [3] and in assay [4].

Turning to `O=C1CN(/N=C/c2ccc([N+](=O)[O-])o2)C(=O)N1`, the compound was classed as inactive in assay [1], in [2], in assay [3], in [8], in assay [6] and in assay [4]. Moreover, the result in assay [7] was inactive.

For `Nc1ccc(C(=O)O)c(O)c1`, the result in [1], in assay [2], in assay [3], in [6], in [4] and in assay [7] was inactive.

Turning to `CCCCC(=O)N(Cc1ccc(-c2ccccc2-c2nn[nH]n2)cc1)[C@@H](C(=O)O)C(C)C`, the compound was called inactive in [1], in assay [2], in [3] and in assay [4].

`NC(=O)N1c2ccccc2C=Cc2ccccc21`: the outcome in assay [1], in assay [2], in assay [3], in [5], in [6] and in [4] was inactive. Besides, the outcome in assay [7] was inactive.

As for `Cc1nnc(SCC2=C(C(=O)O)N3C(=O)[C@@H](NC(=O)Cn4cnnn4)[C@H]3SC2)s1`, the call in assay [1], in assay [2], in [3], in [8], in [6] and in [4] was inactive. The result in assay [7] was inactive.

With `OCCOCCN1CCN(C2=Nc3ccccc3Sc3ccccc32)CC1`, the compound was called inactive in assay [1], in [2], in [3], in assay [8] and in [4].

As for `S=c1nc[nH]c2nc[nH]c12`, the outcome in [1], in [2], in assay [3], in [6], in assay [4] and in [7] was inactive.

On to `CC(CCc1ccc(O)cc1)NCCc1ccc(O)c(O)c1` (centres undefined), for which the outcome in [1], in assay [2], in assay [3], in assay [6], in [4] and in assay [7] was inactive.

On to `Clc1ccc2nsnc2c1NC1=NCCN1`, for which the result in [1], in assay [2], in assay [3], in assay [8], in [6] and in [4] was inactive. In [7], the result was inactive.

`CO/N=C(/C(=O)N[C@@H]1C(=O)N2C(C(=O)O)=C(COC(N)=O)CS[C@H]12)c1ccco1`: the compound was classed as inactive in assay [1], in [2], in assay [3] and in assay [4].

Take `C=C1[C@H](CO)[C@@H](O)C[C@@H]1n1cnc2c(=O)[nH]c(N)nc21`: the compound was called inactive in assay [1], in [2], in assay [3] and in [4].

`CCN1C(=O)NC(c2ccccc2)C1=O` (centres undefined): the result in [1], in assay [2], in assay [3] and in assay [4] was inactive.

With `Cn1nnc2c(C(N)=O)ncn2c1=O`, the compound was classed as inactive in assay [1], in [2], in [3], in assay [6], in assay [4] and in assay [7].

For the compound `CC(C)N(CCC(C(N)=O)(c1ccccc1)c1ccccn1)C(C)C` (centres undefined), the outcome in [9], in [10], in assay [1], in [2], in assay [3] and in assay [5] was inactive. Moreover, the compound was classed as inactive in [6], in assay [4] and in assay [7]. The max response in assay [11] was 11.9% (inactive) and -6.08% (inactive) and 19.7% (inactive). Moreover, the parasite growth, % of DMSO control in assay [14] is 105%. The same compound had a parasite growth remaining, % of DMSO control (lower = more inhibition) in assay [15] of 100%. This compound also gave a parasite growth, % of control (lower = inhibition) in [16] of 42.5%. Further, the growth, % of control in assay [17] was found to be 95.7%.

As to `NC(=O)CC[C@@H]1NC(=O)[C@H](Cc2ccccc2)NC(=O)[C@H](Cc2ccc(O)cc2)NC(=O)CCSSC[C@@H](C(=O)N2CCC[C@H]2C(=O)N[C@@H](CCCN=C(N)N)C(=O)NCC(N)=O)NC(=O)[C@H](CC(N)=O)NC1=O`, the compound was classed as inactive in assay [1], in assay [2], in [3], in [6], in assay [4] and in assay [7].
